Shown are actives, neighbours in structure and some others; about 19% of the full set was active somewhere.
DT40 TDP1 no CPT: qHTS for Inhibitors of human tyrosyl-DNA phosphodiesterase 1 (TDP1): qHTS in cells in absence of CPT; DT40 Tdp1-/- hTDP1 cells, no CPT, ATP luminescence, 48 h; Potency, µM (top dose mostly 46.2 µM), most hits filed as inhibitors; hit rate 15% among 420,000; also: nearly all actives have a fitted effect of over 55% in size
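Growth kinetics read by CellTiter-Glo luminescence after ≥48 hr at 37 °C. Cells: DT40 Tdp1-/- stably carrying human TDP1, 400 per well, compound exposure in the absence of CPT (DMSO vehicle).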
ELG1 repair inh: inhibitors of ELG1-dependent DNA repair in HEK293T cells; Potency, µM (doses to about 46.1 µM), most hits filed as inhibitors; AID 504467; hit rate 2.3% among 330,000; HEK293T ELG1-luciferase reporter, luminescence, 16 h; DNA damage induced by 5-fluorouridine; also: nearly all actives have a fitted effect of over 55% in size
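Luminescence from the luciferase reporter, measured 30 min after ONE-Glo reagent at room temperature, was the read-out. Beforehand, 2,000 cells per well were exposed for 16 hr at 37 °C to 5-fluorouridine together with compound or vehicle.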
DT40 TDP1 CPT: growth inhibition of DT40 Tdp1-/-;hTDP1 cells with camptothecin (screen for TDP1 inhibitors); chicken DT40 Tdp1-/-;hTDP1 cells + 20 nM CPT, ATP luminescence, 48 h; Potency, µM (titrated, usually from 46.2 µM), usual class: inhibitors; hit rate 12% among 420,000; also: nearly all actives have a fitted effect of over 55% in size
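Chicken DT40 Tdp1-/- cells stably complemented with human TDP1 were seeded at 400 cells/well in medium containing 20 nM camptothecin, exposed to pin-transferred compounds, and grown at 37 °C for at least 48 hr. Viability was read as ATP luminescence.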
HT1080NT lethal: kills 2HG-producing HT-1080-NT fibrosarcoma cells; HT-1080-NT fibrosarcoma viability, CellTiter-Glo ATP luminescence, 48 h; Potency, µM (titrated, usually from 46.1 µM), usual class: cytotoxic; hit rate 1.6% among 360,000;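 also: NT is the 2HG producing partner of a matched IDH1 knockdown line; nearly all actives have a fitted effect of over 55% in size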
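Toxicity toward the 2HG-producing NT line was scored as %Activity, normalised to DMSO and no-cell wells, from CellTiter-Glo luminescence after 48 hours' treatment.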
HT1080 IDH1KD tx: toxicity to HT-1080 IDH1 knockdown cells (counter line). HT-1080 IDH1 knockdown viability, ATP luminescence, 48 h. hit rate 2% among 360,000. AID 686971. Potency, µM (top dose mostly 46.1 µM), actives largely listed as cytotoxic
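Knockdown cells (IDH1KD HT-1080) received compounds 2 h after plating at 750 cells/well and were kept 48 h at 37 °C in 5% FBS RPMI. A CellTiter-Glo luminescence read gave % activity for curve fitting.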
IL-1B inflam inh: blocks inflammasome-driven IL-1 beta release | THP-1 LPS/ATP IL-1B secretion, AlphaLISA, 16 h; active compounds read low | activity change, % at 57.5 µM | hit rate 4.7% among 360,000 | AID 743279; in the data active = activity change below about -50%; inconclusive = mostly about -30% to -49%
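Secreted IL-1B measured by AlphaLISA bead assay after 16 h compound exposure of THP-1 cells; compounds (final up to 57.5 uM) added 1 h before LPS (250 ng/mL) and ATP (1.25 mM) stimulation; lower signal means less secretion.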
Hits are given with their value. Unless noted, calls follow the shape of the dose curve; as a rule, active = well fitted curve in the direction sought with a large enough effect; inconclusive = small, poorly fitted or top-dose-only effect, or another doubt; inactive = no such curve, though single readings can be large; an effect the other way counts as inactive or inconclusive.

Screening O=C1Nc2c(Cl)cccc2C1=O returned DT40 TDP1 no CPT 23.1µM, DT40 TDP1 CPT 14.6µM, HT1080NT lethal inconclusive, HT1080 IDH1KD tx inconclusive and IL-1B inflam inh inactive.
Cc1ccc(C)c(OCCC(=O)OC(C)C(=O)Nc2c(C)n(C)n(-c3ccccc3)c2=O)c1 (stereo not given) was read as DT40 TDP1 no CPT inactive, ELG1 repair inh inactive, DT40 TDP1 CPT inactive, HT1080NT lethal inactive, HT1080 IDH1KD tx inactive and IL-1B inflam inh inactive.
CC(NC1=CC(=O)c2cccnc2C1=O)C(O)c1ccccc1 (stereo not given) was read as DT40 TDP1 no CPT 3.3µM, DT40 TDP1 CPT 1.5µM, HT1080NT lethal 18µM, HT1080 IDH1KD tx 6.5µM and IL-1B inflam inh -100.
For COc1ccc(-c2[nH][nH]c(=O)c2NC(=O)c2ccc(C)cc2)cc1 the results were DT40 TDP1 no CPT inactive, DT40 TDP1 CPT inactive, HT1080NT lethal inconclusive, HT1080 IDH1KD tx inactive and IL-1B inflam inh inactive.
`CCCCCC(=O)Nc1nc2ccccc2[nH]1` gave DT40 TDP1 no CPT 8.2µM, ELG1 repair inh inconclusive, DT40 TDP1 CPT 9.2µM, HT1080NT lethal inconclusive, HT1080 IDH1KD tx inconclusive and IL-1B inflam inh inactive.
`Cc1nc(-c2cnn(-c3ccccc3)c2)c2cc(C)oc2n1` gave DT40 TDP1 no CPT 18µM, ELG1 repair inh inconclusive, DT40 TDP1 CPT inconclusive, HT1080NT lethal inactive, HT1080 IDH1KD tx inactive and IL-1B inflam inh inactive.
`N#CCC(=O)N/N=C/c1cn(Cc2ccccc2C#N)c2ccccc12` gave DT40 TDP1 no CPT inactive, ELG1 repair inh inactive, DT40 TDP1 CPT inactive, HT1080NT lethal inactive, HT1080 IDH1KD tx inactive and IL-1B inflam inh inactive.
For Cc1ccc(CNc2ncnc3onc(C)c23)cc1 the results were DT40 TDP1 no CPT 15µM and DT40 TDP1 CPT 16µM.
For Cc1cc(C)cc(OCC(=O)Nc2ccc(N3CCN(C(=O)c4ccco4)CC3)cc2)c1 the results were DT40 TDP1 no CPT 18µM, ELG1 repair inh inconclusive, DT40 TDP1 CPT 23µM, HT1080NT lethal inactive, HT1080 IDH1KD tx inactive and IL-1B inflam inh inconclusive.
Screening Cc1ccc(C(=O)NCCc2ccccc2)cc1S(=O)(=O)N1CCOCC1 returned DT40 TDP1 no CPT inactive, ELG1 repair inh inconclusive, DT40 TDP1 CPT inactive, HT1080NT lethal inactive, HT1080 IDH1KD tx inactive and IL-1B inflam inh inactive.
For CCOC(=O)N1CCN(c2nc(-c3ccccc3)c3ccccc3n2)CC1 the results were DT40 TDP1 no CPT 26µM, ELG1 repair inh inactive, DT40 TDP1 CPT inactive, HT1080NT lethal inconclusive, HT1080 IDH1KD tx inactive and IL-1B inflam inh inactive.
For CC(C)Sc1ncc(Cl)c(C(=O)Nc2ccc(S(=O)(=O)Nc3ncccn3)cc2)n1 the results were DT40 TDP1 no CPT inactive and DT40 TDP1 CPT inconclusive.
Screening Cc1cc(C)c2c(n1)SCC(=O)N2CC(=O)Nc1cccc(C)c1C returned DT40 TDP1 no CPT inactive and DT40 TDP1 CPT inconclusive.
Screening Cc1ccc(C(=O)OCC(=O)NCc2cccc(Cl)c2)cc1S(=O)(=O)N1CCCCC1 returned DT40 TDP1 no CPT inconclusive, ELG1 repair inh inconclusive, DT40 TDP1 CPT inconclusive, HT1080NT lethal inactive, HT1080 IDH1KD tx inactive and IL-1B inflam inh inactive.
For CCN(Cc1cnn(C)c1)C(=O)CC1C(=O)NCCN1Cc1cccc(OC)c1OC (stereo not given) the results were DT40 TDP1 no CPT inactive, ELG1 repair inh inactive, DT40 TDP1 CPT inactive, HT1080NT lethal inactive, HT1080 IDH1KD tx inactive and IL-1B inflam inh inactive.
For CN(C)c1ncc2nc(CCc3ccccc3)c(=O)n(Cc3cccs3)c2n1 the results were DT40 TDP1 no CPT 16µM and DT40 TDP1 CPT inconclusive.
COc1ccc(CNC(=O)CCc2c(C)nc3nc(CNC(=O)OC(C)(C)C)nn3c2C)cc1 was read as DT40 TDP1 no CPT inactive and DT40 TDP1 CPT inactive.
Screening Cc1cccn2c(=O)c(C(=O)NCCc3ccccc3)c(O)nc12 returned DT40 TDP1 no CPT inconclusive and DT40 TDP1 CPT 16µM.
CCOc1ccc(OCC)c(NC(=O)c2nnn(CC(=O)Nc3cc(C)cc(C)c3)c2N)c1 was read as DT40 TDP1 no CPT inactive, ELG1 repair inh inactive, DT40 TDP1 CPT inactive, HT1080NT lethal inconclusive, HT1080 IDH1KD tx 21µM and IL-1B inflam inh inactive.
For CC1CCCN(Cc2c(O)ccc3c(=O)c(Oc4ccccc4Cl)c(C(F)(F)F)oc23)C1 (stereo not given) the results were DT40 TDP1 no CPT inactive and DT40 TDP1 CPT inactive.

Assay outcomes (PubChem BioAssay)
